Where a structure was tested more than once in an assay, its records may differ in their call. Active and inactive are the calls of the source. How the source made its calls: active means hit-call score of the fitted dose curve at least 0.9, where 1 is the maximum; inactive means score below 0.9.
What follows are compounds tested on Macrophage Inflammatory Protein-1 Alpha (MIP1a), CCL3 (gene 6348) (assay: BSK_IMphg_MIP1a: BioMAP Diversity Plus: IMphg Assay for Macrophage Inflammatory Protein-1 Alpha (MIP1a) Biomarker Activity (AID 2284255)). Details: primary human endothelial cells with macrophages.
Method in brief: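 Co-culture of human venular endothelial cells and macrophages exposed to compounds for 24 h; MIP-1a measured by ELISA relative to DMSO. Cytotoxicity assessed in parallel cultures by sulforhodamine B total-protein staining at 560 nm.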
With `CC(C)(C)C(=O)CC(=O)C(F)(F)C(F)(F)C(F)(F)F` the AC50 was 44.2 µM (active) and the outcome was “inactive”.
`O=C(O)C(F)(F)C(F)(F)OC(F)(F)F` was tested, and the outcome was “inactive”.
With `OCC(F)(F)C(F)(F)C(F)(F)C(F)(F)C(F)(F)C(F)(F)F` the outcome was “inactive”.
With `FC(F)(F)C(F)(F)C(F)(F)C(F)(F)C(F)(F)C(F)(F)C(F)(F)Br` the outcome was “inactive”.
In the case of `C=C(C)C(=O)OCC(F)(F)C(F)(F)C(F)(F)F`, the outcome is reported as “inactive”.
For `OCC(F)(F)C(F)(F)C(F)(F)C(F)(F)C(F)(F)C(F)F`, the outcome was “inactive”.
For `C=CC(F)(F)C(F)(F)C(F)(F)C(F)(F)C(F)(F)C(F)(F)C(F)(F)C(F)(F)F`, the outcome was “inactive”.
With `Cc1ccc(S(=O)(=O)OCC(F)(F)C(F)(F)C(F)(F)C(F)(F)C(F)(F)C(F)F)cc1` the outcome was “inactive”.
For `N=C(N)C(F)(F)C(F)(F)C(F)(F)C(F)(F)C(F)(F)C(F)(F)C(F)(F)F`, the outcome was “inactive”.
With `CCO[Si](CCC(F)(F)C(F)(F)C(F)(F)C(F)(F)C(F)(F)C(F)(F)F)(OCC)OCC` the outcome was “inactive”.
In the case of `FC(F)(F)C(F)(F)CNCC(F)(F)C(F)(F)F`, the outcome is reported as “inactive”.
With `C=CC(=O)OCC(F)(F)C(F)(F)C(F)(F)C(F)(F)COC(=O)C=C` the outcome was “inactive”.
In the case of `FC(F)(F)C(F)(F)C(F)(F)C(F)(F)C(F)(F)C(F)(F)CC1CO1` (configuration not stated), the outcome is reported as “inactive”.
For `OCCCC(F)(F)C(F)(F)C(F)(F)F`, the outcome was “inactive”.
`O=C(Cl)C(F)(F)C(F)(F)C(F)(F)C(F)(F)C(F)(F)C(F)(F)C(F)(F)C(F)(F)F` was tested, and the AC50 was 23 µM (active) and the outcome was “inactive”.
In the case of `O=C(O)C(F)(F)C(F)(F)C(F)(F)C(F)(F)C(F)(F)C(F)(F)C(F)(F)C(F)(F)Cl`, the AC50 is reported as 37.3 µM (active) and the outcome is reported as “inactive”.
With `FC(F)(F)C(F)(F)C(F)(F)C(F)(F)C(F)(F)CCI` the outcome was “inactive”.
`O=C(O)C(F)(F)C(F)(F)C(F)(F)C(F)(F)C(F)(F)C(F)(F)C(F)(F)C(F)(F)C(F)(F)C(F)F` was tested, and the outcome was “inactive”.
`O=P(O)(O)OCCC(F)(F)C(F)(F)C(F)(F)C(F)(F)C(F)(F)C(F)(F)F` was tested, and the outcome was “inactive”.
With `FC(F)(Br)C(F)(F)C(F)(F)C(F)(F)C(F)(F)C(F)(F)Br` the outcome was “inactive”.
In the case of `OCC(F)(F)C(F)(F)C(F)(F)F`, the outcome is reported as “inactive”.
In the case of `O=C(O)C(F)(F)C(F)(F)C(F)(F)C(F)(F)C(F)(F)C(F)(F)C(F)(F)C(F)(F)C(F)(F)C(F)(F)C(F)(F)C(F)(F)F`, the outcome is reported as “inactive”.
In the case of `O=S(=O)(OCC(F)F)C(F)(F)F`, the outcome is reported as “inactive”.
In the case of `FC(F)(F)C(F)(F)C(F)(F)CI`, the outcome is reported as “inactive”.
For `FC(F)(I)C(F)(F)C(F)(F)C(F)(F)I`, the outcome was “inactive”.
`FC(F)(F)C(F)(F)C(F)(F)C(F)(F)C(F)(F)C(F)(F)C(F)(F)I` was tested, and the outcome was “inactive”.
In the case of `OCCCC(F)(F)C(F)(F)C(F)(F)C(F)(F)C(F)(F)C(F)(F)C(F)(F)F`, the AC50 is reported as 37.5 µM (active) and the outcome is reported as “inactive”.
For `COC(=O)CCC(F)(F)C(F)(F)C(F)(F)C(F)(F)F`, the outcome was “inactive”.
With `OCC(F)(F)C(F)(F)C(F)(F)C(F)F` the outcome was “inactive”.
`FC1CC(F)(F)C(F)(F)C1(F)F` (configuration not stated) was tested, and the outcome was “inactive”.
In the case of `O=C(O)C(F)(F)C(F)(F)C(F)(F)C(F)(F)F`, the outcome is reported as “inactive”.
With `O=S(=O)(O)C(F)(F)C(F)(F)C(F)(F)C(F)(F)C(F)(F)C(F)(F)C(F)(F)F` the outcome was “inactive”.
With `O=C(CC(=O)C(F)(F)C(F)(F)F)C(F)(F)F` the outcome was “inactive”.

Reference: PubChem BioAssay (EPA / NIEHS)
